Experimental data from PubChem BioAssay.

Assays:
[1] = system: Human papillomavirus type 1a protein E7 (residues 44-93); experiment: HPV1a E7 fragment binders on microarrays, primary screen, biochemical, small-molecule microarray, residues 44-93, 635 nm fluorescence (AID 1108); conditions: small-molecule microarray binding, fluorescence 635 nm; higher = more signal;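 note: E7 fragment applied at 1 µg/mL in TBST for 1 h at 4 C; score combines spot fluorescence with its signal to noise ratio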
[2] = modulators of HCV replicon luciferase signal, primary screen, HCV replication inhibitor project, Huh7 cells, luciferase reporter (AID 1109); conditions: 48 h, higher = more signal;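 note: huh7 hepatoma cells harbouring a luciferase neomycin HCV replicon reporter; luciferase luminescence as measure of HCV replicon replication; test concentration not given here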
[3] = biological target: Left-right determination factor 2 (Homo sapiens) (UniProt O00292); experiment: LEFTY2 binders on small-molecule microarrays, primary screen, biochemical, small-molecule microarray, 635 nm fluorescence scan (AID 1110); conditions: LEFTY2 binding, higher = more signal
[4] = biological target: Calmodulin-1 (Homo sapiens) (UniProt P0DP23); experiment: CALM1 binders on microarrays, EGTA buffer, profiling panel, biochemical, small-molecule microarray, Cy5-labelled CALM1 (AID 1111); conditions: Cy5-CALM1 binding fluorescence, higher = more signal;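 note: labelled calmodulin applied in Tris saline Tween buffer holding calcium plus EGTA and DTT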
[5] = biological target: Calmodulin-1 (Homo sapiens) (UniProt P0DP23); experiment: calcium-bound CALM1 binders on microarrays, profiling panel, artefact control for SMM control-protein annotation, biochemical, small-molecule microarray, Cy5-labelled CALM1, plus calcium (AID 1112); conditions: Cy5-CALM1 binding fluorescence, higher = more signal;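 note: score merges spot fluorescence with signal to noise from triplicate slides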
[6] = small-molecule microarray binders of probe aWnt5a, primary screen, biochemical, biotinylated probe, 635/667 nm fluorescence (AID 1113); conditions: higher = more signal;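 note: score merges 667 nm fluorescence intensity with signal-to-noise per printed feature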
[7] = small-molecule microarray binders of probe aShh, primary screen, biochemical, biotinylated probe, 635/667 nm fluorescence (AID 1114); conditions: higher = more signal;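 note: probe is biotin-labelled aShh protein from a stem cell growth factor screen; measures binding of labelled protein to compounds printed on the slide; score merges feature fluorescence at 667 nm with signal-to-noise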
[8] = small-molecule microarray binders of probe aNog, primary screen, biochemical, biotinylated probe, 635/667 nm fluorescence (AID 1115); conditions: higher = more signal;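 note: probe is biotinylated aNog protein used at 0.15 µg/mL for 1 h at 4 C; z-score combines 667 nm fluorescence of each spot with its signal to noise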
[9] = biological target: Torsin-1A-interacting protein 1 (Homo sapiens) (UniProt Q5JTV8); experiment: LAP1 binders from COS7 cell lysate, primary screen, small-molecule microarray, 635/667 nm fluorescence (AID 1116); conditions: COS7-hLAP1 lysate binding, 635 nm fluorescence, higher = more signal
[10] = biological target: Alpha-bungarotoxin (Bungarus multicinctus) (UniProt P60615); experiment: alpha-bungarotoxin binders on microarray, profiling panel, artefact control for SMM control protein annotation, biochemical, small-molecule microarray, Alexa647 label, 635/667 nm fluorescence (AID 1117); conditions: alpha-BTX-A647 binding fluorescence, higher = more signal
Alpha-bungarotoxin (Bungarus multicinctus), sequence (P60615 whole entry, looked up): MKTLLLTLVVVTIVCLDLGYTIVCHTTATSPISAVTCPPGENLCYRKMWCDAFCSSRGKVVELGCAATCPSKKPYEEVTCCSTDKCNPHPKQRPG

Torsin-1A-interacting protein 1 (Homo sapiens), sequence (Q5JTV8 whole entry, looked up): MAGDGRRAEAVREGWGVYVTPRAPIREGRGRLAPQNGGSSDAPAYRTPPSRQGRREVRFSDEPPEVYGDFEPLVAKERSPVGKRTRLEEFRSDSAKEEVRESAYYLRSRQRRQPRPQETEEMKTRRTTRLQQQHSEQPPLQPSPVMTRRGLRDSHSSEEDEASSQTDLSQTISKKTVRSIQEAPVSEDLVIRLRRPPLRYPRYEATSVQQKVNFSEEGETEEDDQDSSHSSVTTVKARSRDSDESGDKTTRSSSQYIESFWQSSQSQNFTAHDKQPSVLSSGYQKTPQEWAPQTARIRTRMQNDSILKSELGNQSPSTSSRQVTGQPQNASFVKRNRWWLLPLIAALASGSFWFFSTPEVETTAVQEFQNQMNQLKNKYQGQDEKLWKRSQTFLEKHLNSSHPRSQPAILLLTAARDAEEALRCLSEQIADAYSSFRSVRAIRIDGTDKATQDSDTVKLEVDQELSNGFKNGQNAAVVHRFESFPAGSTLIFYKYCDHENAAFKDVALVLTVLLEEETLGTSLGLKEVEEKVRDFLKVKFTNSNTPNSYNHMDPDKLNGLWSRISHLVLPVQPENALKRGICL
Left-right determination factor 2 (Homo sapiens), sequence (O00292 whole entry, looked up): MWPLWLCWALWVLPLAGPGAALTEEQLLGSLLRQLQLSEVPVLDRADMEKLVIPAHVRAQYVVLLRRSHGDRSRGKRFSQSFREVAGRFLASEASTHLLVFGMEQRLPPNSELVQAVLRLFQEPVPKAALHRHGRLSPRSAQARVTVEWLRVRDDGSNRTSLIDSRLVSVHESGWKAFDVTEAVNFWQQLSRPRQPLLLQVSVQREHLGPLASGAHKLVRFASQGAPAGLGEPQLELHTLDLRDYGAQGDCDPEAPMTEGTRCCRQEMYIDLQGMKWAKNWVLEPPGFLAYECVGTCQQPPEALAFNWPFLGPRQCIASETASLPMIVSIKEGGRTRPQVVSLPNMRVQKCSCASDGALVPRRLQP

C[N+](C)(C)CCCCNC(=O)[C@H]1C[C@H]2C(=O)N[C@@H](Cc3ccccc3)C(=O)N2[C@H]1c1ccc(O)cc1
composite z-score [1]: -0.0021
z-score [2]: -0.72
composite z-score [3]: 0.686
composite z-score [4]: -0.494
composite z-score [5]: 0.565
composite z-score [6]: -0.0944
composite z-score [7]: 0.442
composite z-score [8]: 0.0209
composite z-score [9]: 0.427
composite z-score [10]: 1.56

COC(=O)[C@@]1(Cc2ccc(F)cc2)[C@@H]2[C@@H](CC(=O)[C@H]2CC(=O)C(=O)N(C)C)CN1C(=O)c1ccccc1
composite z-score [1]: 1.44
z-score [2]: -2.53
composite z-score [3]: -0.211
composite z-score [4]: 1.29
composite z-score [5]: 0.352
composite z-score [6]: 0.24
composite z-score [7]: 0.522
composite z-score [8]: 1.41
composite z-score [9]: 1.08
composite z-score [10]: 1.15

COc1ccc([C@H]2OC[C@@H]3CC4(CC=CC4)C(=O)N32)cc1
composite z-score [1]: 0.659
z-score [2]: 0.0751
composite z-score [3]: 0.935
composite z-score [4]: -1.18
composite z-score [5]: -1.99
composite z-score [6]: -0.124
composite z-score [7]: -0.0146
composite z-score [8]: -0.196
composite z-score [9]: -0.251
composite z-score [10]: 0.144

CCCCN1CC=CC23O[C@@H]4C=CCOC(=O)[C@@H]4[C@H]2C(=O)N(CCCCCO)[C@@H]3C1=O (stereo not given in full)
composite z-score [1]: -0.524
z-score [2]: 0.536
composite z-score [3]: -1.53
composite z-score [4]: -0.615
composite z-score [5]: -0.363
composite z-score [6]: -0.124
composite z-score [7]: 0.627
composite z-score [8]: 0.151
composite z-score [9]: 1.95
composite z-score [10]: -1.47

CC(C)C[C@@H]1NC(=O)[C@H]2C[C@@H](C(=O)NCCCCCCN(C)C)[C@@H](c3ccc(O)cc3)N2C1=O
composite z-score [1]: 1.09
z-score [2]: 0.414
composite z-score [3]: 1.06
composite z-score [4]: -0.631
composite z-score [5]: -1.19
composite z-score [6]: -0.0337
composite z-score [7]: 0.207
composite z-score [8]: -0.284
composite z-score [9]: 1.03
composite z-score [10]: 0.419

COCCCNC(=O)C1N=C(c2ccc(OCCCO)cc2)N(c2ccccc2)O1 (stereo not given)
composite z-score [1]: 1.41
z-score [2]: -1.46
composite z-score [3]: 0.382
composite z-score [4]: 1.08
composite z-score [5]: 0.131
composite z-score [6]: -0.0286
composite z-score [7]: -0.0035
composite z-score [8]: 0.752
composite z-score [9]: 0.477
composite z-score [10]: 0.649

COC(=O)[C@@]1(Cc2ccc(OC)cc2)[C@H]2c3cc(C(=O)N(C)C)n(Cc4cccc5ccccc45)c3C[C@H]2CN1C(=O)c1ccccc1
composite z-score [1]: 1.48
z-score [2]: -2.35
composite z-score [3]: 0.243
composite z-score [4]: 1.48
composite z-score [5]: 0.94
composite z-score [6]: 0.346
composite z-score [7]: 1.33
composite z-score [8]: 2.12
composite z-score [9]: 1.41
composite z-score [10]: 0.563

COC(=O)c1c(CC[C@@H](CO)NC(=O)N[C@@H](C)Cn2cc(C3(O)CCCCC3)nn2)oc(C(C)=O)c1C(=O)OC
composite z-score [1]: 0.921
z-score [2]: -0.418
composite z-score [3]: 0.703
composite z-score [4]: 0.685
composite z-score [5]: -1.53
composite z-score [6]: -0.0556
composite z-score [7]: 0.0328
composite z-score [8]: -0.0211
composite z-score [9]: 0.666
composite z-score [10]: 0.431

COc1ccc(CCN2C(=O)[C@@]3(c4ccc([N+](=O)[O-])cc4)CC(=O)N(C4CCCCC4)[C@@H]3c3ccc(CO)cc32)cc1
composite z-score [1]: 0.106
z-score [2]: 0.431
composite z-score [3]: 0.636
composite z-score [4]: -0.574
composite z-score [5]: -0.747
composite z-score [6]: 0.0495
composite z-score [7]: -0.229
composite z-score [8]: -0.33
composite z-score [9]: 0.341
composite z-score [10]: -0.167

Cc1ccc(S[C@]2(C(=O)NCC(C)C)CC(=O)N(Cc3cc(C(F)(F)F)cc(C(F)(F)F)c3)[C@@H]2c2ccc(CO)cc2I)cc1
composite z-score [1]: 0.133
z-score [2]: -1.01
composite z-score [3]: -2.48
composite z-score [4]: -0.571
composite z-score [5]: 0.0903
composite z-score [6]: -0.166
composite z-score [7]: 0.108
composite z-score [8]: 0.225
composite z-score [9]: 0.116
composite z-score [10]: -1.05

COc1ccc([Si](C)(C)[C@H]2[C@H](CCn3cc([C@H](O)c4ccccc4)nn3)O[C@@]3(C(=O)N(Cc4cccc(N5CCOC5=O)c4)c4ccccc43)[C@@H]2C)cc1
composite z-score [1]: 0.96
z-score [2]: -2.36
composite z-score [3]: 0.481
composite z-score [4]: 0.0776
composite z-score [5]: -0.182
composite z-score [6]: 0.0094
composite z-score [7]: -0.349
composite z-score [8]: -0.0612
composite z-score [9]: 0.0061
composite z-score [10]: 0.353

C=CCC(OC(C)=O)[C@@H]1[C@@H](N(Cc2cccc3ccccc23)C(=O)c2ccc(-c3ccccc3)cc2)c2cc(OCCCO)ccc2N1C(=O)Cc1ccc(OC)cc1 (stereo not given in full)
composite z-score [1]: 0.144
z-score [2]: -1.36
composite z-score [3]: 0.111
composite z-score [4]: 0.617
composite z-score [5]: 0.291
composite z-score [6]: 0.0479
composite z-score [7]: 0.149
composite z-score [8]: -0.0907
composite z-score [9]: -0.0944
composite z-score [10]: 0.373

COc1ccc(C(=O)O[C@H]2CC[C@]3(C)C4=C(CCC3C2(C)C)[C@]2(C)CC[C@H]([C@H](C)CCCC(C)C)[C@@]2(C)CC4)cc1 (stereo not given in full)
composite z-score [1]: -0.0389
z-score [2]: 0.606
composite z-score [3]: 0.567
composite z-score [4]: -0.459
composite z-score [5]: -0.83
composite z-score [6]: -0.0792
composite z-score [7]: -0.0553
composite z-score [8]: -0.0242
composite z-score [9]: 0.0921
composite z-score [10]: -0.086

OC([C@@H]1CC(c2ccccc2)=NO1)[C@H]1CC(c2ccccc2)=NO1 (stereo not given in full)
composite z-score [1]: -0.0304
z-score [2]: 0.341
composite z-score [3]: 0.176
composite z-score [4]: -0.181
composite z-score [5]: -0.416
composite z-score [6]: 0.0317
composite z-score [7]: -0.214
composite z-score [8]: -0.234
composite z-score [9]: 0.11
composite z-score [10]: -0.0544

COc1cc2c(cc1OC)CN(C(=O)[C@H]1[C@@H]3C(=O)O[C@@H](c4ccccc4)[C@@H](c4ccccc4)N3[C@@H](c3ccc(O)cc3)[C@]13C(=O)Nc1ccc(C#CCNC(N)=O)cc13)CC2
composite z-score [1]: -0.208
z-score [2]: -0.145
composite z-score [3]: 0.264
composite z-score [4]: -0.123
composite z-score [5]: 0.0061
composite z-score [6]: -0.0403
composite z-score [7]: 0.0141
composite z-score [8]: -0.198
composite z-score [9]: -0.0992
composite z-score [10]: -0.0782

O=C1C2C=CC(C(O)c3c(F)cccc3Cl)N(Nc3ccccc3)C2C(=O)N1c1ccccc1 (stereo not given)
composite z-score [1]: 1.46
z-score [2]: -0.927
composite z-score [3]: 0.407
composite z-score [4]: 1.46
composite z-score [5]: 0.546
composite z-score [6]: 0.0775
composite z-score [7]: 0.969
composite z-score [8]: 1.59
composite z-score [9]: 0.765
composite z-score [10]: 0.933

COc1ccc(CCNC(=O)[C@@H]2c3ccccc3C(=O)N(C3Cc4ccccc4C3)[C@H]2c2ccc(CO)cc2)cc1
composite z-score [1]: 1.35
z-score [2]: -1.14
composite z-score [3]: 0.0971
composite z-score [4]: 0.329
composite z-score [5]: 0.732
composite z-score [6]: -0.0738
composite z-score [7]: 0.0856
composite z-score [8]: -0.417
composite z-score [9]: 1.24
composite z-score [10]: 0.134

CN(C)CCCCCCNC(=O)[C@@H]1C[C@@H]2C(=O)N[C@@H](CCCCN)C(=O)N2[C@@H]1c1cccc(OCCO)c1
composite z-score [1]: 1.49
z-score [2]: -0.0282
composite z-score [3]: 1.34
composite z-score [4]: 2.8
composite z-score [5]: 1.34
composite z-score [6]: 1.07
composite z-score [7]: 1.7
composite z-score [8]: 3.42
composite z-score [9]: 4.77
composite z-score [10]: 2

C=CCN1C(=O)[C@@]2(O[C@@H](CCO)[C@H]([Si](C)(C)c3ccc(OC)cc3)[C@H]2C)c2cc(NC(=O)c3ccc(OC)cc3)ccc21
composite z-score [1]: -0.747
z-score [2]: -4.9
composite z-score [3]: 0.629
composite z-score [4]: -0.178
composite z-score [5]: 0.678
composite z-score [6]: -0.199
composite z-score [7]: 0.0062
composite z-score [8]: 0.141
composite z-score [9]: -0.419
composite z-score [10]: 0.565

C=CCC(OC(C)=O)[C@@H]1[C@@H](N(Cc2ccc(-c3cccc(C(F)(F)F)c3)o2)C(=O)c2ccc(-c3ccccc3)cc2)c2cc(OCCCO)ccc2N1C(=O)c1ccc(-c2ccccc2)cc1 (stereo not given in full)
composite z-score [1]: -0.165
z-score [2]: -0.614
composite z-score [3]: -0.15
composite z-score [4]: -0.104
composite z-score [5]: 1.35
composite z-score [6]: 0.0214
composite z-score [7]: 0.275
composite z-score [8]: 0.26
composite z-score [9]: -0.228
composite z-score [10]: 0.288

COc1ccc([Si](C)(C)[C@@H]2[C@@H](CC(=O)N3Cc4ccccc4C[C@H]3CO)O[C@]3(C(=O)N(C)c4c(Br)cc(C)cc43)[C@H]2C)cc1
composite z-score [1]: 1.37
z-score [2]: -4.43
composite z-score [3]: 0.637
composite z-score [4]: 0.0208
composite z-score [5]: 0.235
composite z-score [6]: 0.0078
composite z-score [7]: -0.0793
composite z-score [8]: -0.454
composite z-score [9]: 0.418
composite z-score [10]: 1.01

O=C1OCCC/C=C\[C@H]2OC34C=CCN(CCN5CCOCC5)C(=O)[C@H]3N(CCCO)C(=O)[C@@H]4C12 (stereo not given in full)
composite z-score [1]: -0.941
z-score [2]: -0.61
composite z-score [3]: -0.27
composite z-score [4]: -1.01
composite z-score [5]: -0.147
composite z-score [6]: -0.18
composite z-score [7]: -0.26
composite z-score [8]: -0.23
composite z-score [9]: 1.05
composite z-score [10]: 1.19
